In PubChem BioAssay (NCATS):
Inconclusive results are not listed. Activity calls are given as the source filed them. Calls come from the whole dose curve; as a rule, active = well fitted inhibition curve with a large enough effect in the signal ratio, with a control signal flat (not every such curve was filed as active); inconclusive = small, poorly fitted or top-dose-only effect, or effect the other way, or a change in a side signal; inactive = no such curve, though single readings can be large or run the other way; the % refers to the signal ratio.

target: Peroxisome proliferator-activated receptor delta (Homo sapiens) (UniProt Q03181); assay: qHTS assay for small molecule antagonists of peroxisome proliferator-activated receptor delta signaling (AID 588535); details: HEK293T PPARd-UAS-bla, beta-lactamase FRET ratio, 18 h; series mostly up to 76.7 µM; activity change, negative = inhibition: at the top concentration
Source text: NIH Chemical Genomics Center [NCGC] U.S. Environmental Protection Agency [EPA] National Institutes of Environmental Health Sciences [NIEHS] National Toxicology Program [NTP] NCGC Assay Overview The Peroxisome proliferator-activated receptors (PPARs) are lipid-activated transcription factors of the nuclear receptor superfamily with three distinct subtypes namely PPAR alpha, PPAR delta (also called PPAR beta) and PPAR gamma. All these subtypes heterodimerizes with Retinoid X receptor (RXR) and have different physiological functions. […] This role of PPAR delta implicates the potential use of its ligands in the treatment of metabolic disorders.
NCGC Assay Protocol Summary Using a beta-lactamase reporter-gene under control Peroxisome Proliferator-Activated Receptor delta (PPAR-delta) response element, a cell-based assay [GeneBLAzer (PPAR-delta-UAS-bla assay developed by Invitrogen] was used to measure PPAR-delta ligands signaling. GeneBLAzer PPAR-delta-UAS-bla HEK293T cells were used with assay medium containing 2% charcoal/dextran FBS. The assay was performed in clear bottom black Greiner 1536-well plates. Library compounds were measured for their ability to inhibit the reporter gene activity. Compounds were screened in a titration series in 1536-well format. The fluorescence intensity (405 nm excitation, 460/530 nm emission) was measured using an EnVision plate reader. […] Concentration-response titration points for each compound were fitted to the Hill equation yielding concentrations of half-maximal inhibition (IC50) and maximal response (efficacy) values. qHTS protocol for PPAR-delta beta-lactamase assay in antagonist mode [Step] [Parameter] [Value] [Description] 1. Reagent; 5 uL; 4000 cells/well 2. Incubation; 37 C for 5 hrs 3. Compounds; 23 nL; 0.59 nM to 92 uM 4. […] Incubation; 37 C for 18 hrs 7. Detection reagent; 1 uL of CCF4-dye 8. Incubation; RT for 2 hrs 9. Detection; Fluorescence; Envision plate reader

Chain of Peroxisome proliferator-activated receptor delta (Homo sapiens) (Q03181 whole entry, looked up): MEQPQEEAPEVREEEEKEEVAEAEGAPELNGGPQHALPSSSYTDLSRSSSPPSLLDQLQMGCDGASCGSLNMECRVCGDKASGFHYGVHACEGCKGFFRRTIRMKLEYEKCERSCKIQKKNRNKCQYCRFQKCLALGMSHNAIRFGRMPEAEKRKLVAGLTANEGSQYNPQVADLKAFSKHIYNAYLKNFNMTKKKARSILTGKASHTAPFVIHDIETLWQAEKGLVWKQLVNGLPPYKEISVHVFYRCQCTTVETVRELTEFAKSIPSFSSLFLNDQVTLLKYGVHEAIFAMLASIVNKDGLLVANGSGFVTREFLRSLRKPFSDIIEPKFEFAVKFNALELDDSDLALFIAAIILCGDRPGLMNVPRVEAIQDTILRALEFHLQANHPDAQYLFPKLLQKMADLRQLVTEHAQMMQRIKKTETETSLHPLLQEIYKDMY

SMILES | outcome | activity change, negative = inhibition
O=c1c(O)c(-c2ccc(O)cc2)oc2cc(O)cc(O)c12 | inactive | 
CC(C)OC(=O)C(C)(C)Oc1ccc(C(=O)c2ccc(Cl)cc2)cc1 |  | 8.22% (inactive)
O=c1[nH]cnc2c1ncn2[C@H]1CC[C@@H](CO)O1 |  | 28.4% (inactive)
CC(=O)c1ccc(S(=O)(=O)NC(=O)NC2CCCCC2)cc1 | inactive | 
CC(=O)N[C@@H](CS)C(=O)O |  | -7.04% (inactive)
O=C(O)Cc1cccc2ccccc12 | inactive | 
O=C1NC(=O)C(c2ccccc2)(c2ccccc2)N1 | inactive | 
O=C(O)c1cc(-c2ccccc2)nc2ccccc12 |  | -1.15% (inactive)
CN(C)CCC(c1ccccc1)c1ccccn1 (stereo unspecified) |  | 4.69% (inactive)
O=c1c(-c2ccc(O)cc2)coc2cc(O)ccc12 | inactive | 
CCCNC(=O)NS(=O)(=O)c1ccc(Cl)cc1 |  | 9.26% (inactive)
